# Results reported in PubChem BioAssay AID1619 (SRMLSC, 2009).
# Out of some 220,000 compounds screened, about 830 (0.38%) were called active. These entries were drawn from the full list. Measured potencies and affinities stand elsewhere. Unmarked numbers belong to inactive results.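 How the source made its calls: active means compound inhibiting the enzyme by more than half at any dose during confirmatory dose-response retesting; inconclusive means strong single-dose inhibitors picked by rank but not retested; inactive means the rest.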
# Target: Leucine aminopeptidase (Plasmodium falciparum (isolate 3D7)) (UniProt Q8IL11)
# Test: P. falciparum M17LAP inhibitors, primary screen, biochemical, fluorogenic H-Leu-NHMec substrate, 1536-well (AID 1619);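 further: plate controls were full reaction with DMSO carrier for no effect and no enzyme background for full effect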
# Conditions: recombinant M17LAP, H-Leu-NHMec fluorogenic kinetic assay; at 30 µM; hits give high values
# Sequence of Leucine aminopeptidase (Plasmodium falciparum (isolate 3D7)) (Q8IL11 whole entry, looked up): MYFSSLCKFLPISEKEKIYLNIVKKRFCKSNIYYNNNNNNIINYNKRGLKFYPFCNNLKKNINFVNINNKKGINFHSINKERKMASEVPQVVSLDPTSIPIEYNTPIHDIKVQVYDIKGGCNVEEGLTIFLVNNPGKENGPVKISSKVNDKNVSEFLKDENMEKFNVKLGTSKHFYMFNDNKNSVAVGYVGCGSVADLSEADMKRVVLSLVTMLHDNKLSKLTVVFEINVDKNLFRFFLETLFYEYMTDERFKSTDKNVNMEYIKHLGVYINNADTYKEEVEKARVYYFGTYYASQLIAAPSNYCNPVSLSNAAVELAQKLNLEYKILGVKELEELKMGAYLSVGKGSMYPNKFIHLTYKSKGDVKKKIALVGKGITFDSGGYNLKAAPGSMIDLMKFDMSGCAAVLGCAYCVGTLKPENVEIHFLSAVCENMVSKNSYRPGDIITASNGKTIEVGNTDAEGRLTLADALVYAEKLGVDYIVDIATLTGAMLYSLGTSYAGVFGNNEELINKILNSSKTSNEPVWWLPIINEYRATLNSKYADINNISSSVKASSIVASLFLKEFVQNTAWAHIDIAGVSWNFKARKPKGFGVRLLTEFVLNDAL
row,Structure (SMILES),inhibition [%]
1,COc1cccc(N2CCN(C(=S)NCCc3ccccc3)CC2)c1,-3.71
2,CCOc1ccc(S(=O)(=O)NCCCN2CCOCC2)cc1,-8.49
3,Cc1ccc2c(c1)N(C(C)C(=O)NCc1ccccn1)C(=O)CO2 (stereo unspecified),-7.53
4,COc1ccccc1NC(=O)CSc1nc2ccccc2cc1Cc1ccccc1,3.65
5,COc1cc(NC(=O)CSc2nccc(C)n2)c(C(=O)O)cc1OC,43.1
6,CCc1cc2ccccc2nc1SCC(=O)Nc1cc(C)on1,4.25
7,CCc1cc2c(C)ccc(C)c2nc1SCC(=O)Nc1c[nH]c(=O)[nH]c1=O,14.5
8,COc1cc(NC(=O)CSc2cc(C)c3cc(C)cc(C)c3n2)c(C(=O)O)cc1OC,15.4
9,O=C(CSc1ncnc2scc(-c3ccccc3)c12)Nc1ccc(C(=O)O)cc1,5.99
10,COc1cc(NC(=O)CSc2ccccc2)c(C(=O)O)cc1OC,39.3
11,COC(=O)CSc1ncnc2scc(-c3ccccc3)c12,-1.19
12,CCn1c(COc2ccc3c(c2)CCCC3)nnc1SCC(=O)Nc1ccc(C(=O)OC)cc1,5.55
13,Cc1ccc(CNC(=O)C2CC(=O)OC23CCCC3)c(C)c1 (stereo unspecified),6.63
14,CN(C)CCNc1c2c(nc3nnnn13)CCCC2,5.48
15,O=C(NN=C1CCCC1)C1COc2ccccc2O1 (stereo unspecified),0.87
16,O=C(O)C1CC(=O)N(Cc2ccc3c(c2)OCO3)C1 (stereo unspecified),-0.32
17,COC(=O)[C@@]1(Cc2ccc(F)cc2)[C@H]2c3cc(C(=O)N(C)C)n(Cc4c(CO)[nH]cc(C)c4=O)c3C[C@H]2CN1C(=O)c1ccccc1,6.87
18,O=c1cc(NCC2CCCO2)[nH]c(=O)n1-c1ccc(Cl)cc1 (stereo unspecified),3.43
19,C=CCNS(=O)(=O)c1nc(C)c(Cl)c(C)c1C#N,9.01
20,CC(Sc1ncc(C#N)c(N)n1)C(=O)Nc1ccccc1 (stereo unspecified),9.93
21,CCc1nnc(NS(=O)(=O)c2ccc(NC(=O)c3cccc4ccccc34)cc2)s1,15
22,CCc1nnc(NS(=O)(=O)c2ccc(N/C=C\C(=O)c3ccc4ccccc4c3)cc2)s1,12.1
23,CCc1nnc(NS(=O)(=O)c2ccc(NC(=S)NC(=O)/C=C/c3ccc(F)cc3)cc2)s1,53
24,CCc1nnc(NS(=O)(=O)c2ccc(NC(=S)NC(=O)/C=C/c3ccccc3)cc2)s1,23.5

row,Structure (SMILES),inhibition [%]
1,CCc1nnc(NS(=O)(=O)c2ccc(NC(=S)NC(=O)/C=C/c3ccc(OC)cc3)cc2)s1,40.7
2,CCc1nnc(NS(=O)(=O)c2ccc(NC(=O)COc3ccc(Cl)c(C)c3)cc2)s1,52.7
3,CCc1nnc(NS(=O)(=O)c2ccc(NC(=O)OC)cc2)s1,6.85
4,CCc1nnc(NS(=O)(=O)c2ccc(NC(=O)/C=C/c3ccccc3Cl)cc2)s1,1.04
5,Cc1ccc(Nc2nnc(SCC(=O)NCCN3C(=O)CSC3=O)s2)cc1C,54.4
6,O=C(NCCc1c[nH]c2ccccc12)c1c(Cl)nc2sccn12,-3.3
7,O=C(NCc1ccncc1)c1cn(-c2ccccc2)nc1-c1cccnc1,9.29
8,CCOC(=O)Cc1nnc(Nc2ccc(C)cc2C)c2ccccc12,-12.3
9,CC(C)CCNC(=O)C1CCC(=O)N1C(C)C (stereo unspecified),-2.71
10,N#CCCN(CC(=O)O)S(=O)(=O)c1ccccc1,-11.6
11,CCc1ccc(C(=O)Nc2nnn(CC)n2)cc1,10.2
12,C1CCCCCC2(CCCCC1)OCC(CN1CCOCC1)O2 (stereo unspecified),1.36
13,Cc1c(C(=O)c2ccccc2)c2ccccn2c1CCc1ccccn1,5.7
14,CCCCc1ccc(NC(=O)CN2NS(=O)(=O)c3ccccc3C2=O)cc1,52.6
15,O=C(CN1NS(=O)(=O)c2ccccc2C1=O)Nc1ccccc1OC(F)F,43.5
16,CC1(c2ccccc2)NC(=O)N(CC(=O)Nc2cccc(C#N)c2)C1=O (stereo unspecified),-4.04
17,N#Cc1cccc(NC(=O)COC(=O)c2cccc(N3C(=O)c4ccccc4C3=O)c2)c1,8.44
18,O=C1CSC(c2cccnc2)N1c1ccc(F)cc1 (stereo unspecified),9.53
19,CC(=O)Nc1ccc(CN2CCCC(CO)(Cc3ccccc3C)C2)cc1 (stereo unspecified),-0.77
20,Nc1nc2n(n1)C(c1ccco1)CC(c1ccc(Cl)cc1)N2 (stereo unspecified),-19.4
21,Cc1cccc(OC(=O)C2C(c3ccccc3)C(C(=O)O)C2c2ccccc2)c1 (stereo unspecified),33.4
22,COc1ccc(/C=C2/SC(=O)NC2=O)cc1,25.1
23,Nc1c(-c2cccc(Cl)c2)cnn1-c1cccc(C(F)(F)F)c1,5.43
24,C=C1C(C(=O)Nc2ccc(OCC)cc2)C1C(=O)Nc1ccc(OCC)cc1 (stereo unspecified),-7.51

row,Structure (SMILES),inhibition [%]
1,COc1ccc(OC)c(NC(=O)C2CCCC2)c1,-9.43
2,COc1ccc(OC)c(NC(=O)C2CCCCC2)c1,5.19
3,CCOc1ccc(NC(=O)C2C3CCC4C(CCC32)C4(Cl)Cl)cc1 (stereo unspecified),9.32
4,CC(=O)NC(=O)NC1OC(=O)C(Cl)=C1Cl (stereo unspecified),4.19
5,Cn1nc(C(=O)NCCOc2ccccc2)c2ccccc2c1=O,-0.35
6,CCOC(=O)CSCC(NC(=O)OC(C)(C)C)C(=O)OCC (stereo unspecified),0.56
7,CCOC(=O)C(CSCC(=O)c1ccc(Cl)cc1)NC(=O)OC(C)(C)C (stereo unspecified),25.7
8,CCN(CC)S(=O)(=O)c1ccc(N)cc1,11.4
9,CCCSc1ccc(C(=O)Nc2ccc(Cl)cc2)cn1,-6.5
10,COc1ccc(-n2c(C)cc(/C=C(\C#N)C(=O)NCc3ccco3)c2C)cc1,-8.8
11,Cc1cc(/C=C(\C#N)C(=O)NCc2ccco2)c(C)n1-c1cccnc1,20.4
12,Cc1ccc(-n2c(Cc3cccn3C)nnc2SCC(=O)NCc2ccco2)cc1,20.7
13,Cc1ccc(Cn2ccc(C3CC3)n2)cc1,-1.75
14,COC(=O)C1=C(O)C2(C(=O)O)CC(C(=O)OC)=C(O)C(C(=O)O)(C1)C2,-3.67
15,CC(=O)NC1(C(=O)O)CCCC1,9.39
16,Cc1ccc(S(=O)(=O)NCCCCCC(=O)Nc2ccccc2)cc1,3.08
17,CCN1C(=O)/C(=C2/C=Cc3ccccc3N2CC)SC1=S,-0.63
18,N#CC1=C(N)Oc2n[nH]c(-c3ccccc3)c2C1c1ccncc1 (stereo unspecified),62.5
19,Cc1[nH]nc2c1C(c1ccsc1)C(C#N)=C(N)O2 (stereo unspecified),29.4
20,CCCc1[nH]nc2c1C(c1ccncc1)C(C#N)=C(N)O2 (stereo unspecified),30.1
21,Cc1[nH]nc2c1C(CC(C)C)C(C#N)=C(N)O2 (stereo unspecified),14.9
22,CCCc1[nH]nc2c1C(c1ccsc1)C(C#N)=C(N)O2 (stereo unspecified),2.74
23,CCc1[nH]nc2c1C(c1cccnc1)C(C#N)=C(N)O2 (stereo unspecified),11.3
24,CC(C)(C)c1[nH]nc2c1C(c1cccnc1)C(C#N)=C(N)O2 (stereo unspecified),5.24

row,Structure (SMILES),inhibition [%]
1,CC(C)CC1C(C#N)=C(N)Oc2n[nH]c(-c3cccs3)c21 (stereo unspecified),73.3
2,CO/N=C/NC(=O)c1c(OC)ccnc1Oc1ccccc1,6.63
3,CSCCC(NC(=O)c1ccc([N+](=O)[O-])cc1Cl)C(=O)OCC(=O)N(C)C (stereo unspecified),-3.36
4,O=C(Nc1ccccc1C(=O)N1CCOCC1)C1CCCO1 (stereo unspecified),-7.06
5,COC(=O)Cc1[nH]nc2c1C(c1ccc(O)c(OC)c1)C(C#N)=C(N)O2 (stereo unspecified),17.1
6,CCCc1[nH]nc2c1C(c1cccnc1)C(C#N)=C(N)O2 (stereo unspecified),9.46
7,CCCc1[nH]nc2c1C(Cc1ccccc1)C(C#N)=C(N)O2 (stereo unspecified),28.5
8,Cc1ccc(C2C(C#N)=C(N)Oc3n[nH]c(C)c32)cc1 (stereo unspecified),52.9
9,Cc1[nH]nc2c1C(CCc1ccccc1)C(C#N)=C(N)O2 (stereo unspecified),68.1
10,CCCc1[nH]nc2c1C(c1ccc(O)c(OC)c1)C(C#N)=C(N)O2 (stereo unspecified),29.1
11,CC(C)c1[nH]nc2c1C(c1cccnc1)C(C#N)=C(N)O2 (stereo unspecified),13.5
12,Cc1ccc(-c2ccc(C3C(C#N)=C(N)Oc4n[nH]c(C)c43)o2)cc1 (stereo unspecified),15.7
13,CC(C)NC(=O)/C=C/C(=O)O,-17.6
14,CCn1c(NCc2ccco2)nc2ccccc21,3.48
15,Cc1cc(C)cc(OCC(=O)OCC(=O)c2ccc3c(c2)NC(=O)CO3)c1,-0.31
16,O=C(CNC(=O)c1ccccc1)NCC(=O)OCc1ccccc1Cl,-2.59
17,O=C(CN(c1ccccc1)S(=O)(=O)c1ccc(F)cc1)NC1CCS(=O)(=O)C1 (stereo unspecified),8.02
18,CCOc1ccc(CC(=O)N2CCN=C2SCc2ccc([N+](=O)[O-])cc2)cc1,-3.75
19,Cc1cc(C)c2cc(C(=O)N3CCC(Cc4ccccc4)CC3)[nH]c2c1,-4.41
20,COC(=O)c1ccc(C(=O)OC)c(NC(=O)CSc2cccc[n+]2[O-])c1,-1.81
21,Cc1ccc(-c2csc(/C(C#N)=C(\O)CCl)n2)cc1,6.37
22,N#CC1=C(N)Oc2cc3ccccc3cc2C1c1cccnc1 (stereo unspecified),0.21
23,Cc1ccc(C2C(C#N)=C(N)Oc3nc(-c4ccccc4)[nH]c32)o1 (stereo unspecified),94
24,Cc1ccc(-c2c(C#N)c(N)nc3c2CCCC3)s1,9.55
